Results on 40 compounds are retold here after the supplement of paper PMC6805474.

Molecules are shown by their SMILES.

For this experiment, the system named is Schistosoma mansoni schistosomula (LE). Description: XTT viability relative to DMSO control; higher = more viable (less active). The conditions noted are these: 72 h; 10 µM. On the procedure: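 XTT/PMS was then added for a further 24 h (72 h total) and A450 was read. % viability = (sample - heat-killed control)/(DMSO control - heat-killed control) x 100, from duplicate wells in two independent experiments.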
A general note: Tetrazolium dyes change colour on reduction, which living cells bring about.
As for `CCn1ncc2c(NC3CCOCC3)c(CNC(=O)c3ccnn3C)c(C)nc21`, the XTT viability came to 92.5%.

Take `COc1ccc(C2=NN(C3CCCCCC3)C(=O)C2(C)C)cc1OCCCCOc1ccc(-c2nn[nH]n2)cc1`: the XTT viability was found to be 3.51%.

Regarding `COc1ccc(Nc2ccccc2NC(=O)c2ccc(O)nc2)cc1`, the XTT viability came to 176%.

With `O=C(NCc1ccco1)N1CCN(Cc2ccc(Cl)s2)CC1`, the XTT viability amounted to 93.6%.

`COc1cncc(-c2cncc(N3CCN(c4ccncc4)CC3)n2)c1`: the XTT viability was found to be 103%.

With `CCc1cc(=O)n(C)c(SC(C)C(=O)Nc2ccc(F)cc2)n1` (stereo not given), the XTT viability is 115%.

`CC(C)C(Oc1cccc2ccccc12)C(=O)O` (stereo not given): the XTT viability worked out at 108%.

On to `Cc1ccc2oc(-c3cc(NC(=O)Cc4ccccc4)ccc3Cl)nc2c1`, for which the XTT viability stood at 109%.

For the compound `Cc1noc(C)c1C(=O)N1CCCC(c2[nH]c3c(C)cccc3c2-c2ccncc2)C1` (stereo not given), the XTT viability came to 67.5%.

Regarding `Cc1ccc(Oc2ccc(NC(=O)CNc3ccccc3N3CCCC3=O)cc2)cc1`, the XTT viability worked out at 77%.

On to `Cc1ncc(-c2ccnc(Nc3ccc(S(C)(=O)=O)cc3)n2)n1C(C)C`, for which the XTT viability is 66.9%.

As to `CC1(C)Cc2c(c(N3CCOCC3)nc3snc(Br)c23)CO1`, the XTT viability stood at 71.5%.

For the compound `OCCc1ccc(Nc2nccc(-c3nnc4ccccn34)n2)cc1`, the XTT viability came out at 109%.

As to `Cc1nnc(NCc2cccc(Cl)c2)c2ccccc12`, the XTT viability was 102%.

Turning to `CCCCCCCCCCCCCCCCOP(=O)([O-])OCC[N+](C)(C)C`, the XTT viability worked out at 127%.

In the case of `FC(F)(F)c1nnc2ccc(Cl)nn12`, the XTT viability amounted to 84%.

As for `CC[P](CC)(CC)=[Au][S][C@H]1O[C@@H](COC(C)=O)[C@H](OC(C)=O)[C@@H](OC(C)=O)[C@@H]1OC(C)=O`, the XTT viability turned out to be 203%.

Take `Cc1cnc(N2CCN[C@@H](Cc3ccccc3)C2)nc1Oc1ccc(-n2ccnc2)cc1`: the XTT viability was found to be 17.8%.

Regarding `Cc1cccc(-c2nc(Nc3ccncn3)c3sccc3n2)n1`, the XTT viability came out at 39.9%.

Consider `NCC(=O)N1CCn2c(nc(-c3ccccc3)c2Nc2ccc3c(c2)OCO3)C1`, for which the XTT viability was found to be 129%.

In the case of `O=C(Nc1cnc2ccccc2c1)c1cccc(-n2cnnn2)c1`, the XTT viability was found to be 85.7%.

With `Cc1ccc2[nH]c3c(NCCN(C)C)ncnc3c2c1`, the XTT viability came out at 72.5%.

Take `O=C(NCCc1c[nH]c2ccccc12)c1cc2ccccc2oc1=O`: the XTT viability was 91.2%.

For the compound `CCOc1ccccc1NC(C)C(=O)Nc1cc(C(F)(F)F)ccc1N1CCOCC1` (stereo not given), the XTT viability worked out at 96%.

As to `O=C1COCc2ccc(Br)cc2N1Cc1ccc(C(F)(F)F)cc1`, the XTT viability is 99.5%.

Regarding `COc1ccccc1CNC(=O)c1cc(C2CC2)nc2c1cnn2C(C)C`, the XTT viability was determined as 38.4%.

With `Nc1ncnc2c1c(-c1cnc3ccccc3c1)nn2CC1CCNCC1`, the XTT viability came out at 169%.

In the case of `CCOC(=O)NC(=O)c1ccsc1NC(=O)c1nc2ccccc2s1`, the XTT viability came out at 134%.

`COc1cc(NC(C)CCCN)c2ncccc2c1` (stereo not given): the XTT viability came to 77.4%.

Take `COc1cc(C2=NCCN2)ccc1-c1cn(-c2cccc(C3=NCCN3)c2)nn1`: the XTT viability worked out at 72.8%.

Regarding `c1csc(-c2cnc3sc(NCC4CCOCC4)nn23)c1`, the XTT viability was found to be 95.7%.

Take `CCc1nc2ccc(C(=O)NCc3ccc4c(c3)OCO4)cn2c1N(C)Cc1cccs1`: the XTT viability was determined as 140%.

Regarding `CNC(=O)C1Cc2c([nH]c3cc(Cl)ccc23)C2(CCN(CCc3ccccc3)CC2)N1` (stereo not given), the XTT viability was 13.4%.

Take `COc1ccc(-c2cnc3ccc(N4CCCC4)nn23)cc1OC`: the XTT viability was 60.5%.

For `COc1ccc(Oc2ccc([C@@H](C)N(C)c3ncc4c(N)nc(N)nc4n3)cc2)cc1`, the XTT viability is 4.74%.

`CC(C)n1ncc2c(C(=O)NCC(c3cccs3)N3CCOCC3)cc(-c3ccccc3)nc21` (stereo not given): the XTT viability was 71.6%.

As to `Cc1cc(C)n2nc(C(=O)Nc3cc(C(F)(F)F)ccc3N3CCOCC3)nc2n1`, the XTT viability was 73.3%.

For `COc1ccc(C2=NCCN2)cc1-c1cn(-c2cccc(C3=NCCN3)c2)nn1`, the XTT viability worked out at 85.9%.

Regarding `CN(C(=O)c1cc2c(-c3cncnc3)cccc2[nH]1)c1ccccc1`, the XTT viability amounted to 102%.

Regarding `Nc1ccc2ncnc(Nc3ccc(OCc4cccc(F)c4)c(Cl)c3)c2c1`, the XTT viability came to 55.9%.
